Compound activity from PubChem.
This is a sample that favours compounds with a hit; in the whole collection about 9.4% have one here.
ELG1 genotoxic: qHTS screen for small molecules that induce genotoxicity in human embryonic kidney (HEK293T) cells expressing luciferase-tagged ELG1; AID 504466, 2011; 330,000 compounds, 1.3% hits; HEK293T ELG1-luciferase reporter, luminescence, 16 h; Potency, µM (titrated, usually from 46 µM), inactives show at the highest dose activity change, positive = activation, actives largely listed as activators; also: % of control where 0% means no effect; nearly all actives have a fitted effect of over 60% in size
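Quantitative HTS format in 1536-well plates. HEK293T ELG1-luciferase reporter cells receive test compound and are incubated 16 hr at 37 °C, 5% CO2; ONE-Glo added, 30 min room temperature, then luminescence read.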
SMN2 splice up: qHTS Assay for Enhancers of SMN2 Splice Variant Expression. 210,000 compounds, 2.8% hits. Potency, µM (top dose mostly 46.1 µM), inactives show at the highest dose activity change, positive = activation, usual class: activators. HEK293 SMN2-luciferase splicing reporter, luminescence, 30-36 h; also: % of control where 0% means no effect; nearly all actives have a fitted effect of over 55% in size
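HEK293 cells carry an SMN2 minigene-luciferase reporter in which exon 7 inclusion puts luciferase in frame. Cells were seeded at 2000 cells/well, attached for 10-12 hours, then exposed to compounds for 30-36 hours at 37C before ONE-Glo luminescence.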
Rab9 promoter act: qHTS Assay for Rab9 Promoter Activators; Huh7 Rab9 promoter-luciferase reporter, luminescence, 24 h; Potency, µM (top dose mostly 9.22 µM), without a hit: top-dose activation, negative = inhibition, usual class: activators; 320,000 compounds, 2.8% hits; AID 485297, 2010; also: % of control where 0% means no effect; nearly all actives have a fitted effect of over 60% in size
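Stable Rab9-luc Huh7, 1500 cells/well, 2 h settle; cmpd in DMSO, 24 h, 37 °C/5% CO2; luciferase reagent 10 min RT; luminescence.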
NPC1 prom act: qHTS Assay for NPC1 Promoter Activators; Huh7 NPC1 promoter luciferase reporter, 24 h; Potency, µM (doses to about 9.22 µM), for the others: at the top dose activation, usual class: activators; 320,000 compounds, 2.4% hits; AID 485313, 2010; also: % of control where 0% means no effect; nearly all actives have a fitted effect of over 60% in size
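Compounds in DMSO were transferred onto Huh7 NPC1-luciferase reporter cells pre-incubated 2 h; after 24 h at 37 °C, Amplite reagent was dispensed and luminescence recorded 10 min later.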
FLuc modulator: qHTS profiling assay for firefly luciferase inhibitor/activator using purifed enzyme and Km concentrations of substrates (counterscreen for miR-21 project) | Luciferin 4-monooxygenase (Photinus pyralis), P08659 | purified FLuc, Km substrates, luminescence inhibition | Potency, µM (titrated, usually from 57.5 µM), for inactives: top-dose activity change, negative = inhibition, usual class: inhibitors | 360,000 compounds, 6.9% hits;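 also: plate controls were vehicle for no effect and reference inhibitor for full effect; nearly all actives have a fitted effect of over 55% in size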
Target sequence (P08659 whole entry, looked up): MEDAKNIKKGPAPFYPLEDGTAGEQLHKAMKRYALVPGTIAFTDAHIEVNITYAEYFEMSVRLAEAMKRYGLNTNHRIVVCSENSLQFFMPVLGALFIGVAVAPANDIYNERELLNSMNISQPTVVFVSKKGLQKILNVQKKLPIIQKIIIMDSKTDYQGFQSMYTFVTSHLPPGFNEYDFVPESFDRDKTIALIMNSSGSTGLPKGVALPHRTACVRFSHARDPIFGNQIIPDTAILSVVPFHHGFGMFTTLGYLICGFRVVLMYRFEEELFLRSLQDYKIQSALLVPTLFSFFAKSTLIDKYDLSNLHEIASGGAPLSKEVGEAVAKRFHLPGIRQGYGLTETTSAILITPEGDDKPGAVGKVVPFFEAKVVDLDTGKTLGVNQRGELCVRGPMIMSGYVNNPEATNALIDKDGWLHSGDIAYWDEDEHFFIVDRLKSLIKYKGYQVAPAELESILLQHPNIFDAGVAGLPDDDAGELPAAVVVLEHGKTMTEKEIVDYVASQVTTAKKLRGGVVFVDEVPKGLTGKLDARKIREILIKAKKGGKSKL
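Purified P. pyralis luciferase, 10 nM final, with Km-level 10 uM D-luciferin and 10 uM ATP in 50 mM Tris acetate pH 7.5, 10 mM Mg acetate, 0.01% Tween-20, 0.05% BSA; 6-point qHTS titration about 60 µM downward; luminescence read.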
ELG1 repair inh: qHTS screen for small molecules that inhibit ELG1-dependent DNA repair in human embryonic kidney (HEK293T) cells expressing luciferase-tagged ELG1. AID 504467, 2011. HEK293T ELG1-luciferase reporter, luminescence, 16 h; DNA damage induced by 5-fluorouridine. Potency, µM (highest dose often 46.1 µM), inactives show at the top dose activity change, negative = inhibition, most hits filed as inhibitors. 330,000 compounds, 2.3% hits; also: % is scaled to controls: 0 for no effect and ±100 for the full control effect; nearly all actives have a fitted effect of over 55% in size
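Quantitative HTS, concentration-response format. 2,000 cells/well co-treated with 5-fluorouridine and compound, 16 hr in 5% CO2 at 37 °C; ONE-Glo luminescence read after 30 min.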
An asterisk follows results filed as active; ? = inconclusive; / = no result given; [ ] = dose if it differs, or a comment. Calls follow the shape of the dose curve; as a rule, active = well fitted curve in the direction sought with a large enough effect; inconclusive = small, poorly fitted or top-dose-only effect, or another doubt; inactive = no such curve, though single readings can be large; an effect the other way counts as inactive or inconclusive. Potency is read from the fitted curve at half-maximal effect.

SMILES | ELG1 genotoxic | SMN2 splice up | Rab9 promoter act | NPC1 prom act | FLuc modulator | ELG1 repair inh
CCCC(=O)N/N=C1\CS(=O)(=O)N(C)c2ccsc21 | 1% | -13% | 0% | 7% | 0% | 6%
Cc1cc(C)c(NC(=O)CSc2nc3nc(C)cc(C)n3n2)c(C)c1 | / | -1% | / | / | -5% | /
Cc1ccc(-c2cn(-c3ccccc3F)c(=S)[nH]2)cc1 | 15% | / | 3.2µM* | ? | ? | ?
Cc1cc(/C=N/O)c(C)n1-c1ccccc1 | 9% | 5%[1.84 µM] | 17% | 8% | 17µM* | ?
CCNC(=O)CCCOc1ccc(Cl)cc1Cl | ? | 4% | 6% | 3% | ? | ?
COc1ccccc1N1CCN(C(CNC(=O)C(=O)NCCCN(C)C)c2cccnc2)CC1 (centres undefined) | / | / | / | / | -1% | /
CCOc1cc(N2CCOCC2)c(OCC)cc1NC(=O)c1ccc(OC)cc1 | -6% | -28% | 0% | -14% | 5% | ?
CCOC(=O)c1cnc2c(ccc3ccccc32)c1NCCCN(C)C | ? | / | 5% | -4% | 7.6µM* | ?
O=C(Nc1cccc(OCc2cc(=O)n3ccccc3n2)c1)Nc1cccc(C(F)(F)F)c1 | / | / | / | / | -7% | /
Cc1cc(=O)[nH]c(N/N=C/c2cc(C)n(-c3ccccc3)c2C)n1 | 9.2µM* | / | ? | 3.2µM* | 7.6µM* | ?
O=C(c1ccc2c(=O)n(CCc3ccccc3)c(=O)[nH]c2c1)N1CCN(c2ccccc2)CC1 | -9% | / | 0% | -4% | 3% | -5%
Cc1nc2ccccn2c1C(=O)Nc1ccc(Cl)cc1 | ? | 88% | ? | ? | 24µM* | ?
Cc1ccc2nc(-c3cc(N)cc(N)c3)oc2c1 | 7% | ? | ? | ? | 0.38µM* | ?
CN(c1ccccc1)S(=O)(=O)c1cccc(NC(=O)COc2ccccc2)c1 | -10% | / | -9% | 2% | / | ?
COc1ccc(C(=O)c2oc3ccc(OC)cc3c2NC(C)=O)cc1 | 4% | 0% | 1% | -1% | -2% | 6%
FC(F)(F)c1ccccc1Cl | / | 6% | / | / | / | /
COc1ccc(C(=O)Nc2ccc(F)cc2F)cc1OC | 14% | 4% | 15% | 13% | -1% | ?
C=CCn1c(O)c(N=O)c2ccccc21 | 2% | / | 0% | 0% | -3% | 12%
CCOC(=O)c1c(C)oc2c1c(C=NCc1ccccn1)c(O)c1ccccc12 | -23% | -66% | -6% | -4% | ? | 18µM*
COc1cc(/C=C2/C(=O)ON=C2c2ccccc2)ccc1O | 3% | -1% | -1% | -3% | 19µM* | ?
Cc1ccsc1/C=N/Nc1nc2ccccc2[nH]1 | ? | 11µM* | 2.5µM* | 2.5µM* | 3.4µM* | ?
O=c1c2ccccc2nnn1CSc1nnc(-c2ccc3c(c2)OCO3)o1 | ? | ? | ? | ? | 6.7µM* | ?
O=C(NC(=S)Nc1cc([N+](=O)[O-])ccc1O)c1cccnc1 | 8% | -6% | ? | 19% | 17µM* | ?
Clc1ccc(-n2ncc3c(NCc4cccs4)ncnc32)cc1 | -5% | -57% | 5% | 3% | 4% | -5%
